The source of these data is PubChem BioAssay (NCI).

This is part of a sample that, as a whole, favours compounds with a hit. Of some 83,000 tested, about 20% had one in any assay.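 Cells were grown in 96-well plates and exposed to the test compound at a single concentration for 48 hours; results are reported as percent growth, with values below 10 considered active.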 Unmarked numbers belong to inactive results. Active and inactive are the calls of the source.

Assay in all cases: NCI-60 one-dose screen, 48 h (100 = growth as untreated, 0 = no growth, -100 = all killed)
Holding throughout (details): 10 µM unless noted

For experiment [1], the system named is SK-MEL-2 melanoma.
Experiment [2] concerns EKVX NSCLC.
Experiment [3] deals with SN12C renal.
For experiment [4], the system named is UO-31 renal.
Experiment [5] deals with TK-10 renal.
The test system of experiment [6] is ACHN renal.
Experiment [7] concerns CAKI-1 renal.
In experiment [8] the test system is CCRF-CEM leukemia.
For experiment [9], the system named is MOLT-4 leukemia.
Experiment [10] has as its system A498 renal.

With `Oc1[nH]c2ccccc2c1/C=c1/ccc2c(c1)N=C(c1ccc(C(F)(F)F)cc1)N=2`, the growth was 27.9% in experiment [1]; 51.1% in experiment [2]; 63.7% in experiment [3]; 73.1% in [4]; 75.5% in experiment [5]; 58.7% in experiment [6]. Besides, the growth is 32.8% in experiment [7], 8.28% (active) in [8] and 35.5% in [9].
As for `CN(C)c1ccc(N2Cc3ccccc3OC3=C2C(=O)c2c(O)ccc(O)c2C3=O)cn1`, the growth is -51.5% (active) in experiment [1]; -15.8% (active) in [2]; -91.7% (active) in [3]; -99.1% (active) in experiment [4]; -93.9% (active) in experiment [5]; -100% (active) in [6]. The growth in [10] is -61.1% (active); in experiment [8] it was -8.39% (active); in experiment [9], -22.4% (active).
Regarding `CCCCCCCCCCCCCCCC1=NCC[N+]1(CCO)CCO`, the growth in experiment [1] is 85.2%; in experiment [2], 72.3%; in experiment [3], 67%; in experiment [4] it was 42.1%; in [5], 66.6%; in experiment [6], 67.1%. Further, the growth in experiment [7] was 79.5%; in experiment [10], 86.8%; in [9], 43%.
For `Cc1ccc(O)c(Cc2ccccc2)c1`, the growth was 93.8% in [1]; 116% in experiment [2]; 90.3% in [3]; 84% in experiment [4]; 100% in experiment [5]; 100% in experiment [6]. Besides, the growth in [10] was 99.9%; in [8] it was 103%.
Regarding `Fc1ccc2nc(-c3ccc(-c4noc(-c5ccc(Cl)cc5)n4)cc3)[nH]c2c1`, the growth in experiment [1] was 105%; in [2], 107%; in experiment [3] it was 110%; in experiment [4] it was 83.9%; in experiment [5] it was 115%; in experiment [6] it was 110%. Further, the growth in experiment [7] is 102%; in [10], 81%; in experiment [9] it was 89.8%.
On to `C#CC[C@@H]1C[C@]2(C)[C@H]3CC[C@@H]4[C@H]5C(C(=C)C)CC[C@]5(C(=O)NCCN(CCN)CCN)CC[C@@]4(C)[C@]3(C)CC[C@H]2C(C)(C)[C@H]1OC(C)=O` (stereo partly specified), for which the growth in experiment [1] is 112%; in experiment [2] it was 31%; in experiment [3] it was 87.8%; in experiment [4], 74.7%; in experiment [5], 95%; in [6] it was 91.3%. In addition, the growth was 56.3% in [7], 128% in [10], 22.5% in experiment [8] and 31.1% in experiment [9].
`CO[C@@]12[C@@H]3NC3CN1C1=C(C(=O)C(N)=C(C)C1=O)[C@@H]2COC(N)=O` (stereo partly specified): the growth in [1] was -11.2% (active); in experiment [2] it was 49.6%; in experiment [3] it was 24.6%; in [4] it was 5.54% (active); in experiment [5], 9.47% (active); in experiment [6] it was -10.3% (active). Further, the figures for the growth in [7] and in [8] were 14.9% and 27.1%, respectively.
With `Nc1nc(N)c2cc(Sc3ccc(Cl)cc3)ccc2n1`, the growth in [1] is 50.7%; in experiment [2], 33.6%; in [3], 29.7%; in experiment [4], 21.6%; in [5], 43%; in experiment [6] it was 23%. Besides, the growth in experiment [10] is 63.6%; in experiment [8] it was 41.5%; in experiment [9], 25.8%.
Turning to `CCNS(=O)(=O)c1ccc(C)cc1`, the growth in experiment [1] was 116%; in experiment [2], 106%; in experiment [3], 98.5%; in experiment [4], 97.3%; in [5], 115%; in experiment [6] it was 96.4%. Further, the results for the growth in experiment [8] and in experiment [9] were 89.7% and 95.9%, respectively.
On to `CN(CCO)c1ccc(N2Cc3ccccc3OC3=C2C(=O)c2c(O)ccc(O)c2C3=O)cn1`, for which the growth in experiment [1] is -54.4% (active); in experiment [2], -38.5% (active); in experiment [3] it was -90.9% (active); in experiment [4], -100% (active); in experiment [5], -98.5% (active); in experiment [6], -100% (active). In addition, the growth in [10] was -48.2% (active); in experiment [8], -12.2% (active); in [9], -30.6% (active).
On to `O=[N+]([O-])c1cccc(N=C(Nc2cccc([N+](=O)[O-])c2)c2ccccc2)c1`, for which the growth was 77.9% in [1]; 81.4% in experiment [2]; 83.4% in experiment [3]; 40.5% in [4]; 78.8% in experiment [5]; 93.8% in [6]. The growth is 104% in experiment [10], 65.3% in experiment [8] and 59.4% in experiment [9].
Turning to `C=CCn1c(SCC(=O)Nc2ccc(C(=O)/C=C/c3ccccc3)cc2)nnc1-c1ccc(OC)c(OC)c1`, the growth was 85.2% in [1]; 80.7% in experiment [2]; 74.7% in experiment [3]; 55.7% in experiment [4]; 87.6% in experiment [5]; 86.8% in experiment [6]. The figures for the growth in experiment [10], in experiment [8] and in [9] were 75%, 83.7% and 58.2%, respectively.
For `C=C(CN1CC=CCC1)[C@@H]1CC[C@]2(C(=O)OC)CC[C@]3(C)[C@H](CC[C@@H]4[C@@]5(C)CC[C@H](OC(C)=O)C(C)(C)[C@@H]5CC[C@]43C)[C@@H]12`, the growth in [1] was 103%; in [2], 109%; in [3], 92.8%; in [4] it was 86.4%; in experiment [5] it was 121%; in [6], 102%. For the same compound, the growth in [10] was 113%; in experiment [8] it was 82.7%; in experiment [9] it was 82.1%.
With `Fc1cc(-c2nnc3sc(-c4ccc(Cl)cc4)nn23)c(Cl)cc1Cl`, the growth in [1] was 95.7%; in experiment [2] it was 96.2%; in [3], 103%; in [4], 78.1%; in experiment [5] it was 99.9%; in experiment [6] it was 101%. Further, the growth in experiment [10] was 97.8%; in [8] it was -75.3% (active); in experiment [9], 60.6%.
As to `CCCCCNCCCCCNc1cc(OC)cc2cccnc12`, the growth in experiment [1] is 99%; in [2], 101%; in experiment [3] it was 92.7%; in [4], 46%; in [5], 78.7%; in [6] it was 94.3%. In experiment [8], the growth was 95.2%.
